Active and inactive are the calls of the source.

A short description of assay [1]: binders of probe aFSTL3 on microarray, primary screen, stem cell growth factor project, biochemical, small-molecule microarray, fluorescence 635/667 (AID 1064).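 Further: measures binding of the biotinylated anti-FSTL3 antibody to printed compounds.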 The note with it: higher = more signal.
Assay [2] can be described thus: binders from COS7 lysate, DM2A8 probe, primary screen, torsin A project, cell lysate, small-molecule microarray, fluorescence 635/667 (AID 1065). To be noted: higher = more signal, COS7 lysate expressing mutant human TOR1A.
Assay [3] can be described thus: binders of probe aFGF2 on microarray, primary screen, stem cell growth factor project, biochemical, small-molecule microarray, fluorescence 635/667 (AID 1067).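 Further: measures binding of biotinylated aFGF2 protein to printed compounds on slides; z-score merges feature fluorescence and signal-to-noise across triplicate slides.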 The note with it: higher = more signal.
Assay [4] can be described thus: binders of probe aFGF10 on microarray, primary screen, stem cell growth factor project, biochemical, small-molecule microarray, fluorescence 635/667 (AID 1071).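 Further: score merges 667 nm spot intensity and signal to noise from triplicate slides.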 The note with it: higher = more signal.
The target in assay [5] is Neurogenic locus notch homolog protein 2 (Homo sapiens) (UniProt Q04721). Description: Notch2 binders on small-molecule microarrays, primary screen, biochemical, small-molecule microarray, 635 nm fluorescence, stem cell growth factors (AID 1073). To be noted: Notch2 binding, higher = more signal.
In assay [6] the target is Pro-neuregulin-1, membrane-bound isoform (Homo sapiens) (UniProt Q02297). Description: NRG1 binders on small-molecule microarrays, primary screen, psychiatric disease protein project, biochemical, small-molecule microarray, fluorescence 635/667 (AID 1075).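 Further: score combines 667 nm spot fluorescence with signal to noise.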 To be noted: NRG1 binding, 635 nm fluorescence, higher = more signal.
Assay [7] concerns Neuregulin-1 EGF-like domain. Briefly: binders of neuregulin-1 EGF-like domain, primary screen, biochemical, small-molecule microarray, 635 nm fluorescence (AID 1081).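 Further: binding of the protein to compounds printed on small-molecule microarray slides.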 The note with it: small-molecule microarray binding, higher = more signal.
Assay [8] is described as follows: FRG1 promoter luciferase signal modulators, primary screen, FRG1 inhibition for FSHD, cell-based, C2C12 myotubes, firefly/Renilla luciferase, luminescence (AID 1084). To be noted: higher = more signal, called active from +8 up or from −8 down.
Assay [9] can be described thus: binders of probe aFST on microarray, primary screen, stem cell growth factor project, biochemical, small-molecule microarray, fluorescence 635/667 (AID 1086).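 Further: score merges 667 nm fluorescence with signal-to-noise of each printed compound spot.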 The note with it: higher = more signal.
Assay [10] can be described thus: binders of probe aHhip on microarray, primary screen, stem cell growth factor project, biochemical, small-molecule microarray, fluorescence 635/667 (AID 1087).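 Further: score merges spot fluorescence at 667nm with spot signal to noise ratio.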 To be noted: higher = more signal.
For assay [11], the system named is PRMT1 (protein arginine N-methyltransferase 1). Briefly: PRMT1 binders on small-molecule microarrays, primary screen, biochemical, small-molecule microarray, 635 nm fluorescence (AID 1088).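 Further: binding of Prmt1 protein to compounds spotted on small-molecule microarray slides.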 To be noted: small-molecule microarray binding, higher = more signal.
Assay [12] is described as follows: yeast growth modulation, basal conditions, primary screen, YJM789 clinical isolate, OD600, 24 h (AID 1089).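 Further: growth of clinical yeast isolate S. cerevisiae YJM 789 seeded 1000 cells per well; test concentration not given here.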 To be noted: S. cerevisiae YJM789 growth, higher = more signal, called active from +8 up or from −8 down.
Assay [13] can be described thus: fission yeast growth modulation, primary screen, strain 972, OD600, 24 h, no modulator (AID 1090).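 Further: basal condition with compound alone and no growth modifier present; test concentration not given here.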 To be noted: S. pombe 972 growth, higher = more signal, called active from +8 up or from −8 down.
The nature of assay [14]: S. cerevisiae growth modulation with rapamycin, primary screen, strain BY4716, OD600, 96 h (AID 1091). Further: test concentration not given here. The note with it: higher = more signal, called active from +8 up or from −8 down.
Assay [15] has as its target Torsin-1A-interacting protein 2 (Homo sapiens) (UniProt Q8NFQ8). Briefly: LULL1 binders on small-molecule microarray, primary screen, cell lysate, human LULL1 lysate, 635/667 nm fluorescence (AID 1092).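 Further: probe is lysate of COS7 cells overexpressing human LULL1; score merges per-feature 667 nm fluorescence with signal-to-noise.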 To be noted: hLULL1 lysate binding, 635 nm fluorescence, higher = more signal.
Assay [16] can be described thus: E. coli growth modulation, two-sided OD650, primary screen, E. coli filamentation project, strain DRC41, 24 h (AID 1093).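 Further: MC1000 strain lacking acrAB efflux and sulA so SOS filamentation is blocked; test concentration not given here.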 The note with it: OD650, 24 h, higher = more signal, called active from +8 up or from −8 down.
A short description of assay [17]: small-molecule microarray binders of probe aLefty2, primary screen, biochemical, biotinylated probe, 635/667 nm fluorescence (AID 1094).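 Further: score merges spot fluorescence near 667 nm with spot signal-to-noise ratio.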 The note with it: higher = more signal.
The subject of assay [18] is Noggin (protein binding on small-molecule microarray). Briefly: Noggin binders on small-molecule microarray, primary screen, biochemical, 635/667 nm fluorescence (AID 1095).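 Further: score merges 667 nm feature fluorescence with signal to noise over triplicate slides.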 The note with it: 635 nm fluorescence, higher = more signal.
The target in assay [19] is Neurogenic locus notch homolog protein 3 (Homo sapiens) (UniProt Q9UM47). Description: NOTCH3 binders on small-molecule microarray, primary screen, biochemical, 635/667 nm fluorescence (AID 1096). The note with it: NOTCH3 binding, 635 nm fluorescence, higher = more signal.
The nature of assay [20]: small-molecule microarray binders of probe aEGFR, primary screen, biochemical, biotinylated probe, 635/667 nm fluorescence (AID 1097).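 Further: probe is a biotinylated anti-EGFR antibody binding compounds printed on slides; score combines fluorescence near 667 nm and signal to noise of each spot.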 The note with it: higher = more signal.

Sequence of Pro-neuregulin-1, membrane-bound isoform (Homo sapiens) (Q02297 whole entry, looked up, the tested form may be a part, canonical isoform): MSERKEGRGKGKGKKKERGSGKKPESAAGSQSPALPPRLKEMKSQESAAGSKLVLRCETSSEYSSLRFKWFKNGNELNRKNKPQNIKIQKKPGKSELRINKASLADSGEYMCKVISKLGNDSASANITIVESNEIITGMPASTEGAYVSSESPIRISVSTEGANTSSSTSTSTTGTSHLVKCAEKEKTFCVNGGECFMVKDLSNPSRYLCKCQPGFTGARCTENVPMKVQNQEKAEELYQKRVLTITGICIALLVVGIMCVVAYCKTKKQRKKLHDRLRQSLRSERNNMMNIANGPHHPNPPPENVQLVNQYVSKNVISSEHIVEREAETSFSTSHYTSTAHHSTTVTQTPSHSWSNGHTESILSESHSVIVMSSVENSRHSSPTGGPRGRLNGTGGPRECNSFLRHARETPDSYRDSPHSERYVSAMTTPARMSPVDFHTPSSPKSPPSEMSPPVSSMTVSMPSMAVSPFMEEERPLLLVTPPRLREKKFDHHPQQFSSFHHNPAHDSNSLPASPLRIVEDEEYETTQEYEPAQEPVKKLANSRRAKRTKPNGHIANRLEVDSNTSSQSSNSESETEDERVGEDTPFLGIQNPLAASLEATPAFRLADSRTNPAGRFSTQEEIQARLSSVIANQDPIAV
Sequence of Neurogenic locus notch homolog protein 2 (Homo sapiens) (Q04721 whole entry, looked up, canonical isoform): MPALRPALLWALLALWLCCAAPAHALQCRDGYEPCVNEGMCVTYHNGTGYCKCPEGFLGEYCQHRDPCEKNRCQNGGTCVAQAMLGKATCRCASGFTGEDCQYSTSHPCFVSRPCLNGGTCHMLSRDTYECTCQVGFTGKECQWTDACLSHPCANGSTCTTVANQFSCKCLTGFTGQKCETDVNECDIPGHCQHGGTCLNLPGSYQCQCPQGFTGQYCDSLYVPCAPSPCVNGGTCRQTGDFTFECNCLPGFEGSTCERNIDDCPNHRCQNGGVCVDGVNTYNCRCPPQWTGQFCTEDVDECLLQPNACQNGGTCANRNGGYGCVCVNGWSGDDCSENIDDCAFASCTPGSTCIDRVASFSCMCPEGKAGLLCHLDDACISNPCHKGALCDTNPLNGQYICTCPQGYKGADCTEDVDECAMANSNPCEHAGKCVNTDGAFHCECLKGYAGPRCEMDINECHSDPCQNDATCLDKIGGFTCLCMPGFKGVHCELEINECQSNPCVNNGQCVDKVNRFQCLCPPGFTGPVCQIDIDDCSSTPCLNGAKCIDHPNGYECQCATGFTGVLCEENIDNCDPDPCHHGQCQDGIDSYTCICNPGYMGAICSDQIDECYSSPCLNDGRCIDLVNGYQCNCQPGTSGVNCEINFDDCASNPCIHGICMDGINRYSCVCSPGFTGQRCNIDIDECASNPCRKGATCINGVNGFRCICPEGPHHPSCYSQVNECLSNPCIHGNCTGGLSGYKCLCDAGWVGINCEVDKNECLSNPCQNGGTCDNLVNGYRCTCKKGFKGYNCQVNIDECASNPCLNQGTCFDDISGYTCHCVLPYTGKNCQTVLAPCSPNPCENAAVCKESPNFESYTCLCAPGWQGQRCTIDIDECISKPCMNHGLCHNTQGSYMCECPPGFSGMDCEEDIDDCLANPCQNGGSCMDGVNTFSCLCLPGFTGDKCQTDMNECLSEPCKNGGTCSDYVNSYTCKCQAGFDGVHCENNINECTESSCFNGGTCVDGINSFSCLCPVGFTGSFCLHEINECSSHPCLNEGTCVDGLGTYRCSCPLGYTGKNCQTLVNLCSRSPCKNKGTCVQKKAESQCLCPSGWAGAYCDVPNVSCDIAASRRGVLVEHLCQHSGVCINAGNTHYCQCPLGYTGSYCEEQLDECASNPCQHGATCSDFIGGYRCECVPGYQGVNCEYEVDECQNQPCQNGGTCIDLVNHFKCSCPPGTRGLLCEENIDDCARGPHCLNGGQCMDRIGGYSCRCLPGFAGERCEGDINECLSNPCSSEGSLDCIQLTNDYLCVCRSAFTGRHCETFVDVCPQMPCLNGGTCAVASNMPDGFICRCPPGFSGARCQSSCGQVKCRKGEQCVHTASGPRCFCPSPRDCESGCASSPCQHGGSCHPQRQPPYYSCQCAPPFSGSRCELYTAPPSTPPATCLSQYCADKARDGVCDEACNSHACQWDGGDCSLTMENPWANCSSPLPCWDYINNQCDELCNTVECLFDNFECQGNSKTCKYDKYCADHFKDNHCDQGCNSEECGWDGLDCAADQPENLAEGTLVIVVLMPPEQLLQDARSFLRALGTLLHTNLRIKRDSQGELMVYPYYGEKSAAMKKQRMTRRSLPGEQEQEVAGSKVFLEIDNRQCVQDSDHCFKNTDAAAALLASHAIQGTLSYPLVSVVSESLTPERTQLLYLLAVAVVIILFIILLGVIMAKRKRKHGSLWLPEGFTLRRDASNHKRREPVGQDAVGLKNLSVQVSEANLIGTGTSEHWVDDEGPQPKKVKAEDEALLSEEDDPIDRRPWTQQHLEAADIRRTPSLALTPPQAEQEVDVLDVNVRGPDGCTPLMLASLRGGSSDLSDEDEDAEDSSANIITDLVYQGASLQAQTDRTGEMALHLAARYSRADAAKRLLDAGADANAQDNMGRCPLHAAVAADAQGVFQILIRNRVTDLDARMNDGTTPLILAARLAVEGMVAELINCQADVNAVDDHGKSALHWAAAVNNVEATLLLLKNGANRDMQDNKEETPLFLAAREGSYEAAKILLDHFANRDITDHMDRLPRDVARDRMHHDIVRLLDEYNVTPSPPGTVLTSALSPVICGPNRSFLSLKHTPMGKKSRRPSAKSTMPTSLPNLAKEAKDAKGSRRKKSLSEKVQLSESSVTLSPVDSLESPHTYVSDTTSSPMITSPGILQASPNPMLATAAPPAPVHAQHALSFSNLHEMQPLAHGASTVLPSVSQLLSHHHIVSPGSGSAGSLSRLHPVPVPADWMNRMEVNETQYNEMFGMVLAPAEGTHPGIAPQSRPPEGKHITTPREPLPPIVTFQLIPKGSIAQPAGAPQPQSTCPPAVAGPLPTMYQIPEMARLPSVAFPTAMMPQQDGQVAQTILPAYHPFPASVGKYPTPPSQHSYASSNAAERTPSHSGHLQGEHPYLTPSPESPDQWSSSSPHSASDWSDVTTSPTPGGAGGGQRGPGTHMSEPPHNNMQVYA
Sequence of Torsin-1A-interacting protein 2 (Homo sapiens) (Q8NFQ8 whole entry, looked up): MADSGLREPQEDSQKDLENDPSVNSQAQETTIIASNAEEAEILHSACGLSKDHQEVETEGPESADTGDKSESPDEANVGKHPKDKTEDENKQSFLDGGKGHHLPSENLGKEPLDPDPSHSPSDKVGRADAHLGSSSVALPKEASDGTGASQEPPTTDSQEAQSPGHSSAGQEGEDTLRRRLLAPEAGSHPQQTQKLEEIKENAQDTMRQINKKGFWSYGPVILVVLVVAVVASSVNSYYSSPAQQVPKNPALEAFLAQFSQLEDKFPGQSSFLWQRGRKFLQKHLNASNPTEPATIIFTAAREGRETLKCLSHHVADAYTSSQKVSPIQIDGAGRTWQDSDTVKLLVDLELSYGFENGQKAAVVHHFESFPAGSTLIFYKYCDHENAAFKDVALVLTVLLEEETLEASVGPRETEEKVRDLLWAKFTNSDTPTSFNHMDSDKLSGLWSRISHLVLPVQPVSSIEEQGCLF

For `CCOC(=O)C[C@H]1[C@H](OC(=O)c2ccccc2-c2ccccc2)[C@@H](NC(=O)CC(C)C)c2cc(OCCCO)ccc2N1C(=O)Cc1ccc(OC)cc1`, the composite z-score was -0.259 in assay [1]; 0.43 in assay [2]; -0.104 in assay [3]; 0.225 in assay [4]; 0.135 in assay [5]; 0.173 in assay [6]. Moreover, the composite z-score in assay [7] is -0.155; in [9], 0.327; in [10] it was -0.199; in [11] it was 0.395; in assay [15], 0.472; in assay [17] it was -0.103. For the same compound, the composite z-score in assay [18] is 0.356; in [19], -0.23; in [20] it was -0.111. The z-score in assay [8] was 0.506 (inactive); in assay [12], -0.454 (inactive); in [13], 0.109 (inactive); in assay [14], 0.146 (inactive); in assay [16] it was -0.853 (inactive).

As for `CC[C@@H]1C=C(C(=O)O)[C@H](c2ccc(Br)cc2)N1S(=O)(=O)c1ccc(C)cc1`, the composite z-score came to 0.191 in assay [1]; 0.0963 in assay [2]; 0.0746 in [3]; 0.638 in assay [4]; 1.26 in assay [5]; 1.93 in assay [6]. The composite z-score in assay [7] stood at 0.503; in [9], 0.614; in assay [10], 0.141; in assay [11] it was 0.399; in assay [15] it was 2.7; in assay [17], 0.295. The composite z-score is 0.37 in assay [18], 0.481 in [19] and -0.0512 in assay [20]. In addition, the z-score in assay [8] was -1.18 (inactive); in assay [12] it was -0.564 (inactive); in assay [13], 0.794 (inactive); in [14], -0.535 (inactive); in [16], -0.319 (inactive).

For `C=CCN1C(=O)[C@@]2(Cc3ccccc31)N=C(c1ccc(OCCCO)cc1)O[C@H]2c1ccccc1`, the composite z-score is 1.12 in assay [1]; 0.282 in assay [2]; 0.0085 in [3]; -0.112 in assay [4]; 1.01 in assay [5]; 1.24 in assay [6]. Further, the composite z-score in assay [7] is 1.23; in [9] it was 0.83; in assay [10], -0.144; in assay [11], 1.54; in assay [15] it was 3.12; in [17] it was 0.352. The composite z-score in assay [18] was determined as 0.638; in [19], 1.11; in [20], 0.122. In addition, the z-score in [8] was -2.07 (inactive); in assay [12] it was -1.95 (inactive); in assay [13], -6.68 (inactive); in assay [14], 2.77 (inactive); in assay [16] it was 1.44 (inactive).

For the compound `C=C[C@H](OC)[C@@H](OC(=O)Nc1ccc(OC)cc1)c1ccc(O)c(F)c1`, the composite z-score was 0.348 in [1]; 0.242 in assay [2]; -0.175 in assay [3]; -0.827 in [4]; -1.31 in assay [5]; 1.11 in assay [6]. Further, the composite z-score is 0.804 in assay [7]; -0.922 in assay [9]; -0.0994 in assay [10]; 0.148 in assay [11]; 1.89 in assay [15]; -0.21 in [17]. Besides, the values for the composite z-score in assay [18], in assay [19] and in assay [20] were -0.932, -0.363 and -0.335, respectively. In addition, the z-score in assay [8] was 2.95 (inactive); in assay [12], 0.337 (inactive); in [13], -1.18 (inactive); in assay [14] it was 1.3 (inactive); in assay [16], 0.512 (inactive).

Take `C=CCC(OC(C)=O)[C@@H]1[C@@H](N(Cc2ccc(-c3cccc(C(F)(F)F)c3)o2)C(=O)c2ccc(C)cc2)c2cc(OCCCO)ccc2N1C(=O)Cc1ccc2ccccc2c1` (stereo not given in full): the composite z-score was 0.0498 in [1]; -0.752 in assay [2]; -0.102 in [3]; 0.205 in assay [4]; -0.564 in assay [5]; -0.326 in [6]. In addition, the composite z-score is -0.513 in assay [7]; 0.0714 in [9]; -0.134 in assay [10]; 0.0457 in assay [11]; -0.0958 in [15]; -0.0674 in assay [17]. Moreover, the composite z-score in assay [18] was -0.408; in assay [19] it was -0.624; in [20], -0.108. Moreover, the z-score was -0.201 (inactive) in assay [8]; 0.677 (inactive) in assay [12]; -0.0286 (inactive) in assay [13]; 0.303 (inactive) in assay [14]; 1.6 (inactive) in assay [16].

The record behind these values is PubChem BioAssay.
